# Laboratory results reported in PubChem BioAssay (EPA / NIEHS).
# Inconclusive results are not listed. Activity calls are given as the source filed them. Rule for the calls, unless noted: active = hit-call score of the fitted dose curve at least 0.9, where 1 is the maximum; inactive = score below 0.9.
# Experiments:
# [1] = CCTE_Shafer_MEA_dev_firing_rate_mean: CCTE's Neural Network Formation Assay for Mean Firing Rate, Shafer Lab (AID 2284031)
# In short: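 Primary rat cortical neurons on 48-well MEA plates, exposed from plating day 0 with dosing renewed on DIV 5 and 9. Mean well firing rate over active electrodes, recorded days 5, 7, 9, 12, summarised as trapezoidal AUC.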
# [2] = CCTE_Shafer_MEA_dev_active_electrodes_number: CCTE's Neural Network Formation Assay for Number of Active Electrodes, Shafer Lab (AID 2284040; active = hit-call score of the fitted dose curve at least 0.9, where 1 is the maximum)
# In short: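 Primary rat cortical neurons on 16-electrode MEA wells, exposed from day 0 through day 12 with compound renewed at DIV 5 and 9 feeds. Active electrodes (mean firing ≥5 spikes/min) counted at DIV 5, 7, 9, 12; trapezoidal AUC across days, loss-of-signal versus DMSO.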
# [3] = CCTE_Shafer_MEA_dev_burst_rate: CCTE's Neural Network Formation Assay for Burst Rate, Shafer Lab (AID 2284042)
# In short: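 Cells plated, treated day 0; recorded DIV 5, 7, 9, 12; fed and re-treated DIV 5, 9. Endpoint: bursts per recording time, active-electrode well mean, trapezoidal AUC, fitted in decreasing direction against DMSO baseline.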
# [4] = CCTE_Shafer_MEA_dev_bursting_electrodes_number: CCTE's Neural Network Formation Assay for Number of Bursting Electrodes, Shafer Lab (AID 2284043; active = hit-call score of the fitted dose curve at least 0.9, where 1 is the maximum)
# In short: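 Primary rat cortical neurons plated on 16-electrode MEA wells, exposed from day 0 with compound renewed at DIV 5 and 9. Electrodes bursting ≥1 burst per 2 min counted on days 5, 7, 9 and 12; trapezoidal AUC across days, fitted for loss versus DMSO.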
# [5] = CCTE_Shafer_MEA_dev_per_burst_interspike_interval: CCTE's Neural Network Formation Assay for Burst Interspike Interval, Shafer Lab (AID 2284044);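 note: mean spike spacing inside bursts as AUC over recordings on days 5 7 9 12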
# In short: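 Primary rat cortical neurons on 48-well MEA plates, exposed from day 0 through day 12, treatment renewed at DIV 5 and 9. Within-burst interspike interval recorded days 5, 7, 9, 12, well-averaged, summarised as AUC; negative fit versus DMSO.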
# [6] = CCTE_Shafer_MEA_dev_burst_duration_mean: CCTE's Neural Network Formation Assay for Mean Burst Duration, Shafer Lab (AID 2284045)
# In short: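 Primary rat cortical neurons on 48-well 16-electrode MEA plates, exposed from day 0 with renewal at DIV 5 and 9; spontaneous activity recorded on days 5, 7, 9, 12. Well-mean burst duration across bursting electrodes, collapsed as trapezoidal AUC; DMSO baseline.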
# [7] = CCTE_Shafer_MEA_dev_interburst_interval_mean: CCTE's Neural Network Formation Assay for Mean Interburst Interval, Shafer Lab (AID 2284046);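 note: well-mean interburst interval of bursting electrodes as AUC over four recording days; curve fitted for decrease in interburst interval relative to DMSO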
# In short: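 Developing rat cortical networks on 48-well MEAs receive compound from the day of plating. Burst intervals from each active electrode are averaged per well, and AUC over the recording days is fitted in the negative direction against DMSO.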
# [8] = CCTE_Shafer_MEA_dev_network_spike_number: CCTE's Neural Network Formation Assay for Number of Network Spikes, Shafer Lab (AID 2284048)
# In short: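 Primary rat cortical neurons on PEI/laminin 48-well MEA plates, dosed from plating day 0 for 12 days, renewed at DIV 5 and 9. Network spike counts recorded DIV 5, 7, 9, 12, collapsed as trapezoidal AUC; DMSO baseline.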
# [9] = CCTE_Shafer_MEA_dev_network_spike_peak: CCTE's Neural Network Formation Assay for Mean Number of Electrodes in Network Spike, Shafer Lab (AID 2284049);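 for AC50: fitted for loss of signal meaning fewer electrodes in network spikes than DMSO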
# In short: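 Network-spike peak electrode count from recordings on days 5, 7, 9 and 12 was combined as trapezoidal area under the curve. Rat cortical cultures were treated continuously from plating, with compound renewed at each feed (DIV 5, 9); fits versus DMSO.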
# [10] = CCTE_Shafer_MEA_dev_spike_duration_mean: CCTE's Neural Network Formation Assay for Mean Spike Duration, Shafer Lab (AID 2284051);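 note: mean network spike duration pooled as area under curve over DIV 5 to 12 recordings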
# In short: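 Readout is the average length of network spikes, clustered firing across electrodes, summed over DIV 5, 7, 9 and 12 as area under the curve. Neurons from rat cortex developed networks on MEA plates under continuous 12-day exposure.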
# [11] = tested on: DIO2 (gene 1734); test: CCTE_GLTED_hDIO2: CCTE's human Deiodinase 2 (DIO2) Inhibition Assay, Great Lakes Toxicology and Ecology Division (GLTED) Lab (AID 2284050; active = hit-call score of the fitted dose curve at least 0.9, where 1 is the maximum)
# In short: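 Cell-free human DIO2 incubated 3 h with chemical; liberated iodide quantified by Sandell-Kolthoff absorbance. Triplicate plates; loss of signal fitted vs DMSO.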
# [12] = target: Estrogen receptor (Homo sapiens) (UniProt P03372); test: CCTE_Deisenroth_AIME_384WELL_LUC_Active: CCTE's 384-well Estrogen Receptor Transactivation Assay with AIME metabolic competence (ERTA luciferase; metabolism positive), Deisenroth Lab (AID 2284030; active = hit-call score of the fitted dose curve at least 0.9, where 1 is the maximum)
# Sequence of Estrogen receptor (Homo sapiens) (P03372 whole entry, looked up): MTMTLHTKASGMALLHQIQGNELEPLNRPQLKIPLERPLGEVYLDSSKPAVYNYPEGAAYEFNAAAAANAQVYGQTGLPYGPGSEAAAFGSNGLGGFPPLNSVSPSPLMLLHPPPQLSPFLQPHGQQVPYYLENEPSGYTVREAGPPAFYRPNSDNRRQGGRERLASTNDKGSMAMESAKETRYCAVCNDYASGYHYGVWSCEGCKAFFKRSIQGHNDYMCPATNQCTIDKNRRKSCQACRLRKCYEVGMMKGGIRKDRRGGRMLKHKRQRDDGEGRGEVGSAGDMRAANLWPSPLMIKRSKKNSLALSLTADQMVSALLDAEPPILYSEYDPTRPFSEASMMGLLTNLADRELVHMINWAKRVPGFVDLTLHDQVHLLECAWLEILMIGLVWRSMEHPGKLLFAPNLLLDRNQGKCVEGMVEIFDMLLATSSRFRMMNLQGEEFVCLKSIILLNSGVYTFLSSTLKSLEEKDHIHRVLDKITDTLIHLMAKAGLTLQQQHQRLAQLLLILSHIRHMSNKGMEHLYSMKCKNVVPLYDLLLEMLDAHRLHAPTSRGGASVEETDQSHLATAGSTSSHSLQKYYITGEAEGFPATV
# In short: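 Chemicals (10-point, 0.002-200 uM) were first incubated 2 hours with alginate-immobilized induced male Sprague Dawley rat liver S9. The conditioned medium was then applied to VM7Luc4E2 cells for 24 hours, with ER luciferase induction read by luminescence relative to 17beta-estradiol.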
# [13] = CCTE_Deisenroth_AIME_384WELL_CTox_Active: Cytotoxicity Assessment (CTOX) in CCTE's 384-well Estrogen Receptor Transactivation Assay with AIME metabolic competence (metabolism positive), Deisenroth Lab (AID 2284037; active = hit-call score of the fitted dose curve at least 0.9, where 1 is the maximum;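 note: chemicals first conditioned 2 h by alginate-bound induced rat liver S9 before cells; activity means signal loss indicating cell death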)
# In short: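 Chemicals pre-incubated 2 hours with alginate-immobilised phenobarbital/beta-naphthoflavone-induced male Sprague Dawley rat liver S9, then conditioned medium applied 24 hour to VM7Luc4E2 cells. Viability by fluorogenic protease substrate; 10-point series 0.002 - 200 uM.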
# [14] = target: Estrogen receptor (Homo sapiens) (UniProt P03372); test: CCTE_Deisenroth_AIME_384WELL_LUC_Inactive: CCTE's 384-well Estrogen Receptor Transactivation Assay without AIME metabolic competence (ERTA luciferase; metabolism negative), Deisenroth Lab (AID 2284038; active = hit-call score of the fitted dose curve at least 0.9, where 1 is the maximum;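 note: VM7Luc4E2 breast cells given medium preincubated 2 h with S9-free microspheres; hits raise estrogen receptor luciferase signal so potencies reflect agonists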)
# In short: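 Metabolism-negative mode: chemicals (10-point, 0.002–200 uM) held 2 h with alginate-water microspheres, then conditioned medium applied to VM7Luc4E2 cells for 24 h. Luciferase induction referenced to 17beta-estradiol.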
# [15] = target: Estrogen receptor (Homo sapiens) (UniProt P03372); test: CCTE_Deisenroth_AIME_384WELL_LUC_Shift: CCTE's 384-well Estrogen Receptor Transactivation Assay with AIME metabolic competence data shift (ERTA luciferase; difference in metabolism positive and negative), Deisenroth Lab (AID 2284041);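 note: shift is response with S9 minus without S9 so positive means metabolism raised ER signal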
# In short: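 Chemicals (0.002–200 uM, 10 points) pre-incubated 2 h with alginate-encapsulated induced male Sprague Dawley rat liver S9 or S9-free, then medium applied 24 h to VM7Luc4E2 cells; luciferase. Endpoint is per-concentration difference, S9-positive minus negative.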
smiles,measurement,setting,value
O=P(Oc1ccccc1)(Oc1ccccc1)Oc1ccccc1,outcome,[1],inactive
same,outcome,[2],inactive
same,outcome,[3],inactive
same,outcome,[4],inactive
same,outcome,[5],inactive
same,outcome,[6],inactive
same,outcome,[7],inactive
same,outcome,[8],inactive
same,AC50,[9],2.97 µM (active)
same,outcome,[10],inactive
CCNc1nc(Cl)nc(NC(C)(C)C)n1,outcome,[11],inactive
CC(C)(C)OOC(C)(C)C,outcome,[12],inactive
same,outcome,[13],inactive
same,outcome,[14],inactive
same,outcome,[15],inactive
O=C(O)C=CC(F)(C(F)(F)F)C(F)(F)F,outcome,[1],inactive
same,outcome,[3],inactive
same,outcome,[5],inactive
same,outcome,[6],inactive
same,outcome,[7],inactive
same,outcome,[8],inactive
same,outcome,[9],inactive
same,outcome,[10],inactive
O=c1ssc(Cl)c1Cl,outcome,[12],inactive
same,outcome,[14],inactive
same,outcome,[15],inactive
same,AC50,[11],13.8 µM (active)
OCC(F)(F)OC(F)(F)C(F)(F)OC(F)(F)C(F)(F)OC(F)(F)F,outcome,[1],inactive
same,outcome,[2],inactive
same,outcome,[3],inactive
same,outcome,[4],inactive
same,outcome,[5],inactive
same,outcome,[6],inactive
same,outcome,[7],inactive
same,outcome,[8],inactive
same,AC50,[9],0.818 µM (active)
same,outcome,[10],inactive
